Bioassay records deposited in PubChem BioAssay by National Center for Advancing Translational Sciences (NCATS).
Only some compounds are listed: those with a hit (about 14% of all), similar ones and a draw of the others.
NS1 function inh: qHTS Assay for Inhibitors of Influenza NS1 Protein Function | Potency, µM (titrated, usually from 46.1 µM), without a hit: at the top dose activity, positive = more growth | actives 0.4% (n = 270,000) | AID 2326, 2010; calls by dose curve; also: potency is read from the fitted curve at half-maximal effect; actives are rising curves; nearly all actives have a fitted effect of over 50% in size
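S. cerevisiae expressing influenza A NS1, grown in glucose, washed, then diluted 1:100 into pH 6.0 -URA galactose medium with 23 nl compound. Growth recovery read as OD600; NS1-free strain serves as control.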
LmPK inh: qHTS Assay for Inhibitors of Leishmania Mexicana Pyruvate Kinase (LmPK) | purified LmPK, Kinase-Glo ATP luminescence, 1 h | AID 1721, 2009 | actives 0.37% (n = 290,000) | Potency, µM (top dose mostly 57.5 µM), for inactives: top-dose activity change, negative = inhibition, most hits filed as inhibitors; also: potency is read from the fitted curve at half-maximal effect; % is scaled to controls: 0 for no effect and ±100 for the full control effect
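Kinase-Glo luminescence read after 1 h RT reaction of 0.1 nM LmPK with 0.5 mM PEP and 0.1 mM ADP. Activity scaled between uninhibited and enzyme-free controls.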
Shiga inhibitor: A qHTS for Small Molecule Inhibitors of Shiga Toxin | Vero cells, Shiga toxin protein synthesis inhibition reporter | inhibition, % at 38.7 µM | actives 9.2% (n = 290,000) | AID 2315, 2010; in the data active = inhibition mostly above about 28%, no sharp cut-off; inactive = mostly below about 43%; also: 0% is about no effect
Cycloheximide cs: Cycloheximide Counterscreen for Small Molecule Inhibitors of Shiga Toxin | cell reporter, cycloheximide protein synthesis inhibition counterscreen | max response, % | actives 12% (n = 300,000) | AID 2314, 2010; in the data active = max response mostly above about 13%, no sharp cut-off; inactive = mostly below about 14%; also: read at 38.3 µM for the half of the compounds with a filed dose; 0% is about no effect
FBPA Giardia inh: qHTS Assay for Inhibitors of Fructose-1,6-bisphosphate Aldolase from Giardia Lamblia. actives 0.71% (n = 290,000). A8B2U2. Potency, µM (titrated, usually from 59.6 µM), for the others: top-dose activity, negative = inhibition, most hits filed as inhibitors. purified Giardia FBPA; also: potency is read from the fitted curve at half-maximal effect; % is scaled to controls: 0 for no effect and ±100 for the full control effect; nearly all actives have a fitted effect of over 55% in size
Target sequence (A8B2U2 whole entry, looked up): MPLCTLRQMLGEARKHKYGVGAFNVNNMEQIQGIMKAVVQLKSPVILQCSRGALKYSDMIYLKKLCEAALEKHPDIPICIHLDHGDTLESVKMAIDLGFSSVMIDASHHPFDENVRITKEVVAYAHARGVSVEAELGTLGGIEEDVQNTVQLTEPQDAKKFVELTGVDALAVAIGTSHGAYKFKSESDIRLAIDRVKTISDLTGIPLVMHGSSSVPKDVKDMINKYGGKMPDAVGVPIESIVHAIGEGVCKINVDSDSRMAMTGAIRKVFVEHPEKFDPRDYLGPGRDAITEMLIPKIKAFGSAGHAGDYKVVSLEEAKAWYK
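40 nM FBPA preincubated 10 min at RT with compound (up to 57.5 uM final), then substrate plus GAPDH/TPI/NAD/arsenate coupling and diaphorase/resazurin added. Fluorescence read after 20 min at RT, 525/598 nm.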
An asterisk follows results filed as active; ? = inconclusive; / = not tested or not shown; + = active, no number; [ ] = remark or other dose. Unless noted, calls follow the shape of the dose curve; as a rule, active = well fitted curve in the direction sought with a large enough effect; inconclusive = small, poorly fitted or top-dose-only effect, or another doubt; inactive = no such curve, though single readings can be large; an effect the other way counts as inactive or inconclusive.

SMILES	NS1 function inh	LmPK inh	Shiga inhibitor	Cycloheximide cs	FBPA Giardia inh
c1ccc2oc(CCc3nc4ccccc4o3)nc2c1	-15.6%	7.6%	20.3	14.7*	1.9%
O=C(CNS(=O)(=O)c1cccs1)Nc1ccc2c(c1)OCCO2	6.2%	-6.2%	90.2*	43.4*	-9.8%
C=C(C)C(O)/C=C/c1ccc(C)cc1 (configuration not stated)	/	/	/	/	-2.9%[12.9 µM]
Cc1ccc(NCCC(=O)c2cccs2)cc1Cl	17.8%	6.1%	53.3*	29.2*	-0.5%
Cc1cc2nc(-c3ccc[nH]c3=O)[nH]c2cc1C	-5.5%	11.2µM*	-14.8	-4.7	6.8%
COc1ccc(C)cc1NC(=O)C(OC(=O)CNC(=O)c1ccc(Br)cc1)c1ccccc1 (configuration not stated)	5.3%	-0.3%	10.2	12.3*	2.6%
O=C(O)c1cc(-c2ccc(Cl)cc2)n(-c2ccc(F)cc2)n1	16.0%	5.5%	6.1	5.5	-14.0%
CC(C)NC(=O)N1CC[C@@]2(CCCN(S(C)(=O)=O)C2)C1	/	/	/	/	8.4%
COC(=O)C1=C(C)N(Cc2ccccc2)C2=C(C(C)=O)C[C@@](O)(C(=O)OC)C(=O)N2C1c1ccccc1 (some centres not stated)	/	/	/	/	1.9%[12.9 µM]
O=S(=O)(Nc1nc2ccccc2nc1N1CCc2ccccc2C1)c1ccc(Br)cc1	-36.2%	?	33.2*	44.3*	-23.3%
COC(=O)N1C(=O)[C@](c2ccccc2)(C2CCCC2)N1C(=O)OC	-4.1%	0.0%	14.0	19.1*	10.7%
O=C(Cc1ccccc1)NN1CCCCC1	-0.9%	2.1%	-14.4	-0.4	2.3%
COc1cc(/C=N/NC(=O)CC2(C)OCCCO2)ccc1OCc1ccccc1	-21.6%	1.6%	8.6	23.0*	1.8%
CCCCn1c(/C=N/Nc2nc3ccccc3[nH]2)nc2ccccc21	-41.8%	4.9%	10.6	2.5	26.0%
CCS(=O)(=O)N1Cc2ccccc2CC1C(=O)Nc1nc2ccc(C)cc2s1 (configuration not stated)	16.2%	0.9%	68.4*	38.6*	-5.3%
O=C(NCC1CCCO1)Nc1ccc(Cl)cc1 (configuration not stated)	8.9%	-0.9%	73.9*	43.8*	1.9%
CC(=O)Nc1ccc(N/C=C/C(=O)c2ccc(Br)cc2)cc1	10.2%	-1.0%	4.1	-1.8	-4.6%
CCOC(=O)c1cc2c(ccn2C)n1Cc1cc(C)ccc1C	9.3%	3.1%	10.0	-2.7	-22.3%
O=C(N/N=C/C(Br)=C/c1ccccc1)c1ccncc1	-31.8%	-2.9%	72.6*	37.9*	-9.1%
O=C(CCc1nnc(-c2ccccc2)o1)NC1CCCCC1	-1.7%	5.0%	64.5*	44.0*	23.2%
COc1cc(OC)c(N(C)S(=O)(=O)c2cccc(C(=O)OCC(=O)NCc3ccco3)c2)cc1Cl	/	0.9%	-11.7	21.4*	-3.7%
CCOC(=O)c1ccc2[nH]c3c(c2c1)CCCC3	-31.8%	2.1%	86.8*	51.0*	0.5%
COc1ccc(-c2n[nH]c(=S)n2CC(C)C)cc1	-3.0%	28.2µM*	-21.3	-4.3	0.9%
Brc1ccsc1-c1csc(-c2ccncc2)n1	-49.5%	-9.4%	87.0*	43.0*	8.8%
Cc1nc2c(-c3ccc(F)cc3)cnn2c(N)c1-c1ccc(F)cc1	2.1%	6.6%	93.0*	61.1*	14.0%
SMILES	NS1 function inh	LmPK inh	Shiga inhibitor	Cycloheximide cs	FBPA Giardia inh
CN1C(=O)/C(=C2\SC(N3CCCCCC3)=NC2=O)c2ccccc21	-2.8%	-6.6%	31.7	20.4*	-11.4%
Cc1ccccc1NC(=O)CCc1c(C)nn(-c2ccc(N3CCOCC3)nn2)c1C	9.9%	-1.3%	27.5	5.8	-13.7%
O=C(NCc1ccccn1)C(=O)N/N=C/c1ccc2c(c1)OCO2	3.2%	-12.5%	50.2*	16.1	-1.1%
FC(F)(F)Oc1ccc(NC(=S)Nc2ccccc2N2CCOCC2)cc1	-5.3%	5.2%	-8.9	-0.5	-7.6%
COC1=CC(=O)C(C(=O)c2ccccc2)=CC1=O	/	/	/	/	1.12µM*
Oc1cccc(/C=N/NC(=S)Nc2cccnc2)c1O	?	-9.1%	45.3*	29.8*	-12.3%
O=S(=O)(O)/C(=C\c1ccccc1)c1ccccc1 (tested in a mixture with another compound)	-3.4%	/	/	/	/
CCC(C(=O)N1CCOCC1)n1nc(C)c2c(C)n(-c3ccccc3)nc2c1=O (configuration not stated)	13.8%	-13.2%	-0.9	-8.9	/
O=C(CN1C(=O)NC2(CCCC2)C1=O)OCc1cc(=O)n2cc(Br)ccc2n1	3.9%	2.5%	67.0*	47.6*	6.8%
COc1ccc(Cn2nnnc2C(c2ccccc2)N2CCN(C3CCCC3)CC2)cc1 (configuration not stated)	-3.6%	4.3%	3.4	-4.3	-19.4%
CC1=NN(C(N)=S)C(=O)C1N=Nc1ccccc1C (configuration not stated)	-60.0%	-6.2%	38.2	10.9	?
Cc1cccc(NC(=O)c2cc(-c3c(C)cc(C)cc3O)n[nH]2)c1	5.5%	0.8%	51.3*	27.6	7.1%
CCCN(CC(=O)Nc1ccccc1C)C(=O)c1cccc(-n2cnnn2)c1	0.6%	1.8%	-5.2	-1.2	0.1%
N#Cc1cc([N+](=O)[O-])ccc1N1CCN(c2ccccc2O)CC1	/	-4.5%	71.1*	43.3*	-12.2%
COc1ccc2[nH]c3c(c2c1)CCN1C(=O)N([C@@H](C)C(=O)NC2CCN(Cc4ccccc4)CC2)C(=O)[C@]31C	-0.2%	-1.5%	6.9	-3.8	-13.4%
COC(c1ccccc1)c1nnc(CCC(=O)N2CCCCCCC2)o1 (configuration not stated)	7.1%	1.1%	32.7	10.5*	7.5%
COc1cc(C(=O)Nc2cccc(-c3nnc(-c4ccco4)o3)c2)ccc1OC(C)=O	1.8%	2.6%	65.7*	31.3*	-6.8%
CCOC(=O)c1sc(=NC(=O)c2ccc(S(=O)(=O)N(C)c3ccccc3)cc2)n(C)c1C	/	-0.5%	-21.5	12.6	2.1%
COc1ccc(Cc2nc3ccc(C(=O)N(C)CCc4cnn(C)c4)cc3o2)cc1OC	0.2%	-0.9%	-3.1	13.2	4.4%
COc1ccc2[nH]cc(CCNc3ccnc(-c4c(C)noc4C)n3)c2c1	/	/	/	/	-14.7%
CC(=O)c1c(C)[nH]c(C(=O)NC2=NCCS2)c1C	-5.3%	-5.4%	30.4*	16.7*	-3.8%
CSc1cccc(NC(=O)CN(C)S(=O)(=O)c2cnc[nH]2)c1	9.3%	0.2%	16.0	9.5	/
N#Cc1ccccc1NC(=O)CSc1nnc(-c2ccccc2)n1-c1ccccc1	-31.7%	3.4%	-7.2	-2.4	-0.6%
CCOc1ccc(NC(=O)C2Cc3ccccc3CN2S(=O)(=O)CC)cc1 (configuration not stated)	/	2.8%	45.5	27.8	-2.6%
Cc1ccccc1C(=O)NC(CC(C)C)C(=O)OCc1cc(=O)n2cc(Br)ccc2n1 (configuration not stated)	-41.0%	-6.3%	36.1*	28.0*	12.0%
C=C1C2CC[C@@]3(C)C(c4ccoc4)OC(=O)C[C@@]13OC1CC(=O)C(C)(C)C(C(O)C(=O)OC)[C@]12C (some centres not stated)	/	/	/	/	-5.5%
O=C(N/N=C1\CCc2ccccc21)c1ccccc1O	-2.0%	12.6µM*	79.9*	49.0*	-28.9%
CC(C)c1ccc(NCCC(=O)c2cccs2)cc1	-28.4%	-1.6%	140.2*	59.6*	-5.2%
O=C(O)C1CCN(C(=O)CSc2nc3ccccc3c(=O)n2-c2ccc(Cl)cc2)CC1	22.6%	0.2%	-5.5	-2.6	-1.7%
